Source: PubChem BioAssay (Tox21)
Results filed as inconclusive are left out. Activity calls are given as the source filed them. Calls come from the whole dose curve; as a rule, active = well fitted cell-killing curve with a large enough effect in the repeat runs; inconclusive = weak or mixed curves, or effect the other way; inactive = flat fitted curve, though single readings scatter.

Assay: qHTS assay to identify small molecule antagonists of the estrogen related receptor signaling pathway with the pleiotropic PPARgamma coactivator (PGC) cell viability counter screen (AID 1224822)
Details: ERR/PGC reporter cell line viability counter screen; series mostly up to 46.1 µM; viability change, negative = cytotoxic: at the top concentration
In short: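 Fluorescence read-out of CellTiter-Fluor after 30 min at 37 C; PGC/ERR cells, 2,000 per well, had been exposed to DMSO-dissolved compounds for 17.5 h following a 6 h pre-incubation.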
% is set by controls: 0 for no effect and ±100 for the full control effect.

Row | SMILES | viability change, negative = cytotoxic
1 | C[C@]12C=CC(=O)C=C1CC[C@@H]1C2=CC[C@]2(C)[C@@H](C(=O)CN3CCN(c4cc(N5CCCC5)nc(N5CCCC5)n4)CC3)CC[C@@H]12 | -13.6% (inactive)
2 | NC(N)=NCc1cccc(I)c1 | -8.29% (inactive)
3 | CCN(CC)CCn1c(=O)c(Cc2ccc(OC)cc2)nc2ccccc21 | 0.817% (inactive)
4 | O=C(Nc1ccc2c(c1)CCN(Cc1ncn[nH]1)C2)c1ccccc1-c1ccc(C(F)(F)F)cc1 | -7.22% (inactive)
5 | N=C(N)c1ccc(N)cc1 | -5.61% (inactive)
6 | COc1cc(SC)ccc1C(=O)N1CCC(Cc2ccccc2)CC1 | -9.38% (inactive)
7 | COc1cccc(C(=O)NCCN2CCN(c3ccc(Cl)cc3)CC2)c1 | -10.9% (inactive)
8 | CC(C)(C)c1ccc(/C=C/C(=O)Nc2ccc3c(c2)OCCO3)cc1 | -13.6% (inactive)
9 | Nc1nc2ccc(Cl)cc2c2nc(-c3ccco3)nn12 | -6.33% (inactive)
10 | O=C1NC(c2cccc([N+](=O)[O-])c2)=CCN1c1ccccc1O | -10% (inactive)
11 | COc1ccc(-c2cc(=O)c3c(O)c(OC)c(OC)cc3o2)cc1O | -25.7% (inactive)
12 | CC(=O)NC[C@H]1CN(c2ccc(N3CCOCC3)c(F)c2)C(=O)O1 | 4.41% (inactive)
13 | Cc1cccc(C)c1OCC(N)C(C)C (configuration not stated) | 4.15% (inactive)
14 | C[C@@]1(C2CCCC2)Cc2cc(OCC(=O)O)c(Cl)c(Cl)c2C1=O | -15.9% (inactive)
15 | O=C(CCc1ccncc1)NNC(=O)N1Cc2ccccc2Oc2ccc(Cl)cc21 | -2.1% (inactive)
16 | CCC1(O)CC2CN(CCc3c([nH]c4ccccc34)[C@@](C(=O)OC)(c3cc4c(cc3OC)N(C)C3[C@]45CCN4CC=C[C@@](CC)([C@@H](OC(C)=O)[C@]3(O)C(=O)OC)[C@H]45)C2)C1 (some centres not stated) | -20.7% (inactive)
17 | O=C(CCSCc1ccco1)NNC(=O)N1Cc2ccccc2Oc2ccc(Cl)cc21 | -9.66% (inactive)
18 | N=C(N)c1ccc(OCCCCCOc2ccc(C(=N)N)cc2)cc1 (tested in a mixture with another compound) | -5.75% (inactive)
19 | c1ccc(C(NCCNC(c2ccccc2)c2ccccc2)c2ccccc2)cc1 | -17.6% (inactive)
20 | C[C@@H](CN1CCC(Cc2ccccc2)CC1)[C@@H](O)c1ccc(O)cc1 | 4.89% (inactive)
21 | Cn1cc(C(F)(F)F)nc1-c1ccc(OCC(O)CNCCOc2ccc(O)c(C(N)=O)c2)cc1 (configuration not stated) | -2.63% (inactive)
22 | CCCc1c(-c2ccc(O)cc2)nn(-c2ccc(O)cc2)c1-c1ccc(O)cc1 | -12.5% (inactive)
